# Laboratory results as given in PubChem BioAssay (EPA / NIEHS).
# Activity calls are given as the source filed them. The calls were made as follows: active = hit-call score of the fitted dose curve at least 0.9, where 1 is the maximum; inactive = score below 0.9.
# Experiments:
# [1] = Tanguay_ZF_120hpf_MUSC: Oregon State University Tanguay Lab 120 Hour Post-fertilization zebrafish Assay for Muscle Malformation (AID 2284401)
# Outline: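 Scored as a binary brightfield endpoint at 120 hpf, fitted versus DMSO. Single dechorionated wild-type (Tropical 5D) zebrafish embryos per well, statically exposed at 28C from 6 hpf onward with final DMSO 0.64%.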
# [2] = UKN5_HCS_SBAD2_cell_viability: Viability Assessment in the University of Konstanz (UKN) Leist Lab Neurite Outgrowth Assay in human iPSC-derived immature Dorsal Root Ganglia Neurons (UKN5) (AID 2284056)
# Outline: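 iPSC-derived immature peripheral neurons (SBAD2) seeded on Matrigel with CHIR99021, SU5402 and DAPT, dosed 1 h later for 24 h. Viability from Hoechst H-33342 and calcein-AM live staining, high-content imaging; bidirectional fit versus DMSO.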
# [3] = UKN5_HCS_SBAD2_neurite_outgrowth: University of Konstanz (UKN) Leist Lab Neurite Outgrowth Assay in human iPSC-derived immature Dorsal Root Ganglia Neurons (UKN5) (AID 2284070); details: actives raise or lower the signal
# Outline: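 Neurite outgrowth is quantified as calcein-AM-labelled neurite area in human iPSC-derived peripheral neurons treated for 24 h, starting 1 h after plating in medium with CHIR99021 (1.5 uM), SU5402 (5 uM) and DAPT (5 uM).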
# [4] = UKN2_HCS_IMR90_neural_migration: University of Konstanz (UKN) Leist Lab Neural Crest Cell Migration Assay in human induced IMR90 Pluripotent Stem Cells (UKN2) (AID 2284204); details: actives raise or lower the signal
# Outline: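 Stopper-exclusion migration (cMINC), human iPSC-derived neural crest cells; N2-S + EGF/FGF; compound added 24 h post-stopper removal, 24 h exposure. Readout: calcein-AM/Hoechst 30 min, HCS fluorescence imaging; bidirectional fitting, DMSO baseline.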
# [5] = UKN4_HCS_LUHMES_neurite_outgrowth: University of Konstanz (UKN) Leist Lab Neurite Outgrowth Assay in human LUHMES cells (UKN4) (AID 2284206); details: actives raise or lower the signal
# Outline: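 Neurite area in dopaminergic-model LUHMES neurons is measured by high-content imaging of calcein-AM after 24 h treatment starting shortly after day-2 replating; Hoechst staining tracks viability.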
# [6] = UKN4_HCS_LUHMES_cell_viability: Viability Assessment in the University of Konstanz (UKN) Leist Lab Neurite Outgrowth Assay in human LUHMES cells (UKN4) (AID 2284232)
# Outline: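 Measured in replated, 2-day-differentiated LUHMES cells treated 24 h; stained 30 min with H-33342 and calcein-AM before high-content imaging.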
# [7] = UKN2_HCS_IMR90_cell_viability: Viability Assessment in the University of Konstanz (UKN) Leist Lab Neural Crest Cell Migration Assay in human induced IMR90 Pluripotent Stem Cells (UKN2) (AID 2284233);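 also: cells exposed to compound for 24 h after a 24 h migration phase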
# Outline: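 Viability read as calcein-AM fluorescence by high-content imaging, Hoechst co-stain, 30 min. Human iPSC (IMR90) neural crest cells had migrated 24 h into stopper-defined gaps before 24 h chemical exposure. Fitted bidirectionally relative to DMSO.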
structure (smiles),measurement,setting,value
O=C(O)C(F)(F)C(F)(F)F,outcome,[1],inactive
COC(F)(C(F)F)C(F)(F)F (configuration not stated),outcome,[1],inactive
C=C(C)C(=O)OCCC(F)(F)C(F)(F)C(F)(F)C(F)(F)C(F)(C(F)(F)F)C(F)(F)F,outcome,[1],inactive
O=C(O)C(F)(F)C(F)(F)C(F)(F)C(F)(F)C(F)(F)C(F)(F)C(F)(F)C(F)(F)C(F)(F)C(F)F,outcome,[1],inactive
[CH3][Sn]([CH3])([CH3])[Cl],AC50,[2],18.8 µM (active)
same,AC50,[3],3.1 µM (active)
same,AC50,[4],7.88 µM (active)
same,AC50,[5],2.5 µM (active)
same,AC50,[6],4.02 µM (active)
same,AC50,[7],4.51 µM (active)
C=CC(=O)OCCC(F)(F)C(F)(F)C(F)(F)C(F)(F)C(F)(F)C(F)(F)C(F)(F)C(F)(F)F,outcome,[1],inactive
O=C(O)C(F)(F)C(F)(F)C(F)(F)C(F)(F)C(F)(F)C(F)(F)C(F)(F)C(F)(F)C(F)(F)C(F)(F)C(F)(F)C(F)(F)F,outcome,[1],inactive
O=[As](O)(O)O,AC50,[2],4.31 µM (active)
same,AC50,[3],1.4 µM (active)
same,outcome,[4],inactive
same,AC50,[5],74.5 µM (active)
same,AC50,[6],71.4 µM (active)
same,AC50,[7],104 µM (active)
C=C(C)C(=O)OCC(F)(F)C(F)(F)C(F)(F)C(F)(F)C(F)(F)C(F)(F)C(F)(F)F,outcome,[1],inactive
C=CC(=O)OCC(F)(F)C(F)(F)C(F)(F)COC(=O)C=C,outcome,[1],inactive
FC(F)(F)C(F)(F)C(F)(F)C(F)(F)CCI,outcome,[1],inactive
CN1CC=C(c2ccccc2)CC1,outcome,[2],inactive
same,outcome,[3],inactive
same,outcome,[4],inactive
same,outcome,[5],inactive
same,outcome,[6],inactive
same,outcome,[7],inactive
